Bioassay records deposited in PubChem by National Center for Advancing Translational Sciences (NCATS).
Shown are actives, neighbours in structure and some others; about 0.62% of the full set was active somewhere.
BCR signal inh: inhibitors of chronic active B-cell receptor signaling. ABC-DLBCL IkBa-CBG/CBR reporter, luminescence ratio, 4 h. Potency, µM (highest dose often 46.1 µM), actives largely listed as inhibitors. hit rate 0.05% among 340,000. AID 493014; active = well fitted inhibition curve with a large enough effect in the signal ratio, with a control signal flat, not every such curve was filed as active; inconclusive = small, poorly fitted or top-dose-only effect, or effect the other way, or a change in a side signal; the % refers to the signal ratio
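TMD8 human ABC-DLBCL cells with doxycycline-inducible IκBα–green luciferase fusion and unfused red luciferase, in 0.5% FBS medium; compounds up to 46 uM, 4 h at 37C. Green/red luminescence ratio, filter-overlap corrected, fitted to concentration-response curves.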
S-ASM inh: blocks human secretory acid sphingomyelinase; placental ASM, HMU-PC fluorogenic substrate, 60 min; Potency, µM (titrated, usually from 57.5 µM), most hits filed as inhibitors; hit rate 0.006% among 340,000; AID 504937; active = well fitted inhibition curve with a large enough effect; inconclusive = small, poorly fitted or top-dose-only effect; inactive = no such curve, though single readings can be large or run the other way
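Fluorogenic HMU-PC substrate (9 uM final) is turned over by placental ASM in 60 min at 37 C after a 10 min compound preincubation. Reaction ended by alkaline stop (pH 10), with fluorescence read at 386/447 nm.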
gsp agonist: gsp mutant agonism. gsp mutant cells, cAMP HTRF, 30 min. Potency, µM (titrated, usually from 76.9 µM), most hits filed as activators. hit rate 0.13% among 340,000; active = well fitted activation curve with a large enough effect; inconclusive = small, poorly fitted or top-dose-only effect, or another doubt; inactive = no such curve, though single readings can be large or run the other way; cell line not stated here;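 also: phosphodiesterase inhibitor Ro 20-1724 added with compounds to block cAMP breakdown; nearly all actives have a fitted effect of over 60% in size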
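Cells in DMEM/10% FBS with G418 were pretreated with compounds in DMSO plus […] (300 uM stock) for 30 min at 37C. cAMP was measured by HTRF (cAMP-d2 plus anti-cAMP antibody-K) after 30 min at room temperature.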
MBNL1-CUG inh: blocks human MBNL1 binding to CUG repeat RNA. TR-FRET MBNL1-His/biotin-(CUG)12 binding, 665/545 ratio. AID 2675. Q9NR56. hit rate 0.036% among 280,000. Potency, µM (top dose mostly 57.5 µM), usual class: inhibitors; active = well fitted inhibition curve with a large enough effect in the signal ratio, with a control signal flat, not every such curve was filed as active; inconclusive = small, poorly fitted or top-dose-only effect, or effect the other way, or a change in a side signal; inactive = no such curve, though single readings can be large or run the other way; the % refers to the signal ratio
Target sequence (Q9NR56 whole entry, looked up): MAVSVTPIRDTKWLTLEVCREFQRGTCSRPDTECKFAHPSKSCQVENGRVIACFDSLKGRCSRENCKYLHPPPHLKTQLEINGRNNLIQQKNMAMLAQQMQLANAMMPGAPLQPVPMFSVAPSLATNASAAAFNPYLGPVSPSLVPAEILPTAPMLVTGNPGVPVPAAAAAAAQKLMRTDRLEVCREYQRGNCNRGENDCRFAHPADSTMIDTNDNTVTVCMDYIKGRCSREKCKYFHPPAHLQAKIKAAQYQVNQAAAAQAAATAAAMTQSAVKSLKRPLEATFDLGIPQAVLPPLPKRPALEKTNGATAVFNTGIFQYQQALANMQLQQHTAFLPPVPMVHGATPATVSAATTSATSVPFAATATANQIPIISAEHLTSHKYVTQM
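MBNL1-His + Biotin-(CUG)12, cpd titration 92 nM–58 uM; Tb anti-His Ab 0.055 ng/ul, SA-XL665 5 nM (final); 60 min RT; ratiometric 665/545 nm, Ex 340 nm; normalized to buffer and full-complex controls.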
gsp antag: gsp mutant antagonism; gsp-mutant cells, cAMP HTRF, 30 min; Potency, µM (doses to about 76.9 µM), most hits filed as inhibitors; hit rate 0.4% among 340,000; calls by dose curve; cell line not stated here;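 also: intracellular cAMP measured with PDE inhibitor Ro 20-1724 present during compound exposure; nearly all actives have a fitted effect of over 65% in size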
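Measurement of cellular cAMP by homogeneous time-resolved fluorescence following a 30 min compound exposure at 37C. The PDE inhibitor […] was present throughout; the assay buffer was DPBS with 0.05% BSA and 0.005% Tween 20.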
Large screens that a line does not name were inactive.

CCOc1ccc(-n2c(C)cc(/C=C3/C(=N)N4C(=NC3=O)SN=C4S(C)(=O)=O)c2C)cc1	gsp antag 32µM
CCN(CC)S(=O)(=O)c1ccc(Cl)c(NC(=O)COc2ccc3c(C)cc(=O)oc3c2)c1	none
Cc1cccc(-c2nnc(SCC(=O)NCc3ccc4c(c3)OCO4)n2C)c1	none
CCc1n[nH]c(=S)n1/N=C/c1c(C)nn(-c2ccccc2)c1Cl	none
COC(=O)c1ccc(/C=C/C(=O)OCC(=O)Nc2sccc2C(N)=O)cc1	BCR signal inh inconclusive, gsp antag 28µM (no result: MBNL1-CUG inh)
O=C(COC(=O)c1ccc(O)cc1O)NC1CC1	none (no result: MBNL1-CUG inh)
CCOC(=O)c1ccc(N2CCN(C(C)=O)CC2)c(NC(=O)c2cccnc2)c1	gsp antag 50µM
Cc1ccc(N/N=C(\Cc2nc3ccccc3[nH]2)c2ccccc2)cc1	BCR signal inh 23µM
COc1ccc(C)cc1-n1c(SCC(=O)NC2CC2)nc2ccccc2c1=O	BCR signal inh inconclusive (no result: MBNL1-CUG inh)
CCc1n[nH]c(=S)n1/N=C/c1ccc(N(CC)CC)cc1	BCR signal inh 11µM, MBNL1-CUG inh inconclusive, gsp antag inconclusive
CCCn1c(N)c(C(=O)COC(=O)c2c(C)noc2C)c(=O)n(C)c1=O	gsp agonist 5µM
COC(=O)c1ccc(/C(O)=C(\C#N)c2nc3ccccc3s2)cc1	BCR signal inh inconclusive, gsp antag 18µM
COc1ccc(OC)c(NC(=O)CSc2ncnc3c2cnn3-c2ccccc2Cl)c1	BCR signal inh inconclusive, MBNL1-CUG inh inconclusive, gsp antag 2µM
O=C(O)c1cccc(Nc2nc(-c3ccc([N+](=O)[O-])cc3)nc3ccccc23)c1	BCR signal inh inconclusive, gsp agonist inconclusive
CC(=O)c1c(C)[nH]c(C(=O)CN2CCN(S(=O)(=O)c3ccc(C(C)C)cc3)CC2)c1C	gsp antag 35µM (no result: MBNL1-CUG inh)
Cc1cc2c(c(=O)n1-c1ccccc1)C1O[C@](c3ccsc3)(Cc3cc(C#N)ccc31)O2	none (no result: S-ASM inh, gsp agonist, gsp antag)
O=C(NCCOC(=O)c1ccc(Cl)c(S(=O)(=O)N2CCCCC2)c1)c1ccncc1	BCR signal inh inconclusive, gsp antag 40µM
CC(C)Cn1c(N)c(C(=O)COC(=O)[C@@H]2CCCN2C(=O)c2cccs2)c(=O)n(C)c1=O	gsp agonist 13µM
COC(=O)c1ccc(CC(=O)c2nc3ccccc3s2)cc1	none (no result: MBNL1-CUG inh)
CCCCOc1ccc(-c2nonc2NC(=O)c2ccco2)cc1	none (no result: S-ASM inh, gsp agonist, MBNL1-CUG inh, gsp antag)
Cc1cnccc1CNC(=O)C1CCC(=O)N(Cc2ccc(Cl)cc2)C1 (stereo not given)	none
COc1cccc(N2CCN(C(=O)C3CCN(C(=O)Nc4ccccc4)CC3)CC2)c1	none (no result: BCR signal inh, S-ASM inh, MBNL1-CUG inh, gsp antag)
COc1ccc(-n2c(=S)[nH]c3c(oc4ccccc43)c2=O)cc1	BCR signal inh inconclusive, gsp agonist 11µM
O=C(O)c1ccc(/C=N\Nc2ccc(S(=O)(=O)N3CCOCC3)cc2[N+](=O)[O-])cc1	BCR signal inh inconclusive, gsp agonist inconclusive, MBNL1-CUG inh inconclusive
Clc1ccc2c(c1)-c1nnc(Br)n1-c1ccccc1S2	gsp antag 20µM
O=C(NC1CCN(Cc2ccccc2)C1)c1cccc(S(=O)(=O)N2CCOCC2)c1 (stereo not given)	none (no result: MBNL1-CUG inh)
CC(C)NC(=O)C1CCN(C(=O)c2cc3sccc3n2Cc2ccc(F)cc2)CC1	gsp antag 32µM
CC1=NOC(=O)/C1=C\c1ccc(-c2ccccc2Br)o1	BCR signal inh inconclusive, gsp agonist 16µM
O=C(c1cc(-c2ccncc2)nc2ccc(Cl)cc12)N1CCN(Cc2ccc3c(c2)OCO3)CC1	none
O=C(O)Cc1ccc(NC(=O)Cc2ccc3ccccc3c2)cc1	gsp agonist inconclusive
Cc1ccc(-n2c(C)cc(C(=O)CSc3nncs3)c2C)cc1	gsp antag 25µM
COc1ccc(OC)c(NC(=O)C(C)OC(=O)c2cc3ccccc3[nH]2)c1 (stereo not given)	gsp antag 22µM (no result: BCR signal inh, MBNL1-CUG inh)
O=C(Nc1cccc(NC(=O)c2ccccc2Cl)c1)c1ccc([N+](=O)[O-])o1	BCR signal inh inconclusive, MBNL1-CUG inh inconclusive, gsp antag 40µM
CC(C)Cn1c(N)c(C(=O)COC(=O)c2ccc(Br)cc2)c(=O)n(C)c1=O	BCR signal inh inconclusive, gsp agonist inconclusive, gsp antag 35µM (no result: MBNL1-CUG inh)
COc1ccc(/C=N/NC(=O)CCn2cnc(-c3ccccc3)c2-c2ccccc2)cc1	BCR signal inh 23µM, gsp antag inconclusive
COc1ccc(NC(=O)N2CCC(c3ccccc3)C2)c(OC)c1 (stereo not given)	gsp antag 50µM
NC(=O)CC(NC(=O)Cc1cccc2ccccc12)c1ccc(N2CCCCCCC2)c([N+](=O)[O-])c1 (stereo not given)	gsp antag 50µM
CCc1c(C)c(C#N)c2nc3ccccc3n2c1Cl	BCR signal inh 8.2µM (no result: S-ASM inh, gsp agonist, gsp antag)
O=C(CCn1nnc2ccccc21)Nc1nnc(Cc2ccccc2)s1	BCR signal inh inconclusive, gsp agonist inconclusive, gsp antag 32µM
CC1=NOC(=O)/C1=C\c1ccc(-c2cccc(Cl)c2)o1	none
Cc1c(C(=O)N2CCOCC2)sc2ncnc(N3CCc4ccccc4C3)c12	gsp agonist inconclusive
NNC(=O)c1cc2sccc2s1	BCR signal inh 18µM
NC(=O)c1ccsc1NC(=O)COC(=O)/C=C/c1ccc([N+](=O)[O-])cc1	none
CC(=O)N1CCN(C(=O)CCc2nc3ccccc3c(=O)[nH]2)CC1	none
COC(CNC(=O)C(=O)NCC1CCCN1S(=O)(=O)c1cccs1)OC (stereo not given)	gsp agonist inconclusive (no result: MBNL1-CUG inh)
Cc1cccc(NC(=O)/C(C#N)=C\c2cc(C)n(-c3ccc(C(=O)O)cc3)c2C)c1	MBNL1-CUG inh inconclusive, gsp antag 25µM
Brc1nnc2n1-c1ccccc1Sc1ccccc1-2	gsp antag inconclusive
COc1ccccc1NC(=S)N1CCN(c2cccc(C)c2C)CC1	none
COc1ccccc1NC(=O)C(C)OC(=O)c1cc2ccccc2[nH]1 (stereo not given)	BCR signal inh inconclusive, gsp antag 35µM (no result: MBNL1-CUG inh)
Cc1cc(=O)[nH]c(SCC(=O)c2c(N)n(C)c(=O)n(C)c2=O)n1	gsp agonist 25µM
Cn1c(N)c(C(=O)CSc2nc(N)cc(=O)[nH]2)c(=O)n(C)c1=O	none
CC(=O)Oc1ccc(C(=O)Nc2ccccc2NC(=O)c2ccc(OC(C)=O)cc2)cc1	BCR signal inh inconclusive, gsp antag 25µM
Cc1ccc(-n2c(=O)[nH]c3c(oc4ccccc43)c2=O)cc1	BCR signal inh inconclusive, gsp agonist inconclusive
COc1ccc(NC(=O)N2CCCC(c3ccccc3)C2)cc1 (stereo not given)	none
Cc1ccc(-n2c(O)c(/C=N/Nc3ccc(S(=O)(=O)N4CCOCC4)cc3[N+](=O)[O-])c3ccccc3c2=O)c(C)c1	BCR signal inh inconclusive, gsp antag 40µM (no result: MBNL1-CUG inh)
CCNC(=S)N1CCN(c2nc(CC)nc3sc4c(c23)CCCC4)CC1	BCR signal inh inconclusive, gsp antag 25µM
NC(=O)c1ccc(C[C@H](C(=O)O)N2C(=O)c3ccc(C(=O)O)cc3C2=O)cc1	none (no result: S-ASM inh, gsp agonist, MBNL1-CUG inh, gsp antag)
O=C(O)c1cc(C(=O)O)c(-c2ccccc2)c(C(=O)O)c1	none
